In the library only some 17% were active in any assay of this set; here they are far more common.
ClpP mod: qHTS Assay for Activators of ClpP. ATP-dependent Clp protease proteolytic subunit (Bacillus subtilis (strain 168)), P80244. purified B. subtilis ClpP, FRET peptide cleavage, 20 min. Potency, µM (highest dose often 57.5 µM), inactives show at the top dose activity change, negative = active. 340,000 tested, 1.9% active; active = well fitted falling curve with a large enough effect; inconclusive = small, poorly fitted or top-dose-only effect; inactive = no such curve, though single readings can be large or run the other way; note: the source files actives as falling curves though it sought activators and does not explain the sign; nearly all actives have a fitted effect of over 65% in size
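Purified B. subtilis ClpP, 10 microg/mL final in Tris/HCl pH8 with KCl, BSA, glycerol and Tween-20, cleaved an Abz/nitrotyrosine-quenched decapeptide. Fluorescence (ex 320, em 430) was read at 0 and 20 min at room temperature. Delta was normalized to 5.8 microM ADEP and DMSO/no-enzyme controls.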
TDP1 cell noCPT: qHTS for Inhibitors of human tyrosyl-DNA phosphodiesterase 1 (TDP1): qHTS in cells in absence of CPT; 420,000 tested, 15% active; Potency, µM (series often up to 46.2 µM), for inactives: at the highest dose activity change, negative = growth inhibition, usual class: inhibitors; DT40 Tdp1-/- hTDP1 cells, no CPT, ATP luminescence, 48 h; note: % is set by controls: 0 for no effect and ±100 for the full control effect; nearly all actives have a fitted effect of over 55% in size
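Luminescent ATP content (CellTiter-Glo) served as the growth readout. Knockout chicken DT40 cells expressing human TDP1 were exposed to compounds without camptothecin for a minimum 48 hr at 37 °C.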
DT40 TDP1 CPT: qHTS for Inhibitors of human tyrosyl-DNA phosphodiesterase 1 (TDP1): qHTS in cells in presence of CPT | AID 686979, 2013 | 420,000 tested, 12% active | Potency, µM (top dose mostly 46.2 µM), without a hit: top-dose activity change, negative = growth inhibition, hits mostly inhibitors | chicken DT40 Tdp1-/-;hTDP1 cells + 20 nM CPT, ATP luminescence, 48 h; note: % is set by controls: 0 for no effect and ±100 for the full control effect; nearly all actives have a fitted effect of over 55% in size
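Chicken DT40 Tdp1-/- cells stably complemented with human TDP1 were seeded at 400 cells/well in medium containing 20 nM camptothecin, exposed to pin-transferred compounds, and grown at 37 °C for at least 48 hr. Viability was read as ATP luminescence.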
TDP1 inh: qHTS Assay for Inhibitors of Tyrosyl-DNA Phosphodiesterase (TDP1); recombinant TDP1, AlphaScreen DNA substrate cleavage; 350,000 tested, 0.28% active; Potency, µM (highest dose often 130 µM), for the others: top-dose activity change, negative = inhibition, most hits filed as inhibitors; Tyrosyl-DNA phosphodiesterase 1 (Homo sapiens), Q9NUW8; note: % is set by controls: 0 for no effect and ±100 for the full control effect; nearly all actives have a fitted effect of over 40% in size
Target sequence (Q9NUW8 whole entry, looked up): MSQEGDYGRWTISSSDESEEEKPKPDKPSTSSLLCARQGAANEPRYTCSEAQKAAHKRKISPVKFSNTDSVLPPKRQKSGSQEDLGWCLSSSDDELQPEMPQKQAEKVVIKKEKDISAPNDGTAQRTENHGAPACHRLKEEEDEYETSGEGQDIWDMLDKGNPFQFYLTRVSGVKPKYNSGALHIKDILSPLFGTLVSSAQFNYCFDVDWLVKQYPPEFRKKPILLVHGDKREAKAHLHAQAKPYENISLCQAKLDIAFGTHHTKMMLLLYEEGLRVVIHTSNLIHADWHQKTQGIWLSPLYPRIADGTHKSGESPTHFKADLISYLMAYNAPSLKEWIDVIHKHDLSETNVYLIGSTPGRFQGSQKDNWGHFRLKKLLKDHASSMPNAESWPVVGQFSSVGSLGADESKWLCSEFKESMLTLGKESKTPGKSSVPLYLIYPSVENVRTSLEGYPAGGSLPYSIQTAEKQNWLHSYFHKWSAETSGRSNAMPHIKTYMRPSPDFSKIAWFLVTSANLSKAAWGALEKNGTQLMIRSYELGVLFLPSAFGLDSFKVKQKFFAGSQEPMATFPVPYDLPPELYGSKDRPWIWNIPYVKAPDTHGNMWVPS
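Here, a 5' biotin and 3' phosphotyrosine-FITC DNA oligonucleotide reports Tdp1 activity: intact substrate bridges AlphaScreen beads, while cleavage leaves a 3' phosphate and drops signal. All incubations at room temperature.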
* marks the source's active call; other numbers are inactive results; ? = inconclusive; nt = no result shown. Unless noted, calls come from the whole dose curve; as a rule, active = well fitted curve in the direction sought with a large enough effect; inconclusive = small, poorly fitted or top-dose-only effect, or another doubt; inactive = no such curve, though single readings can be large; an effect the other way counts as inactive or inconclusive. Potency is the fitted concentration of half-maximal effect.

SMILES	ClpP mod	TDP1 cell noCPT	DT40 TDP1 CPT	TDP1 inh
COc1ccc(-n2c(SCC(=O)O)nc3sc4c(c3c2=O)CCC4)cc1	nt	-1.8%	-2.0%	-7.6%
CCOC(=O)Nc1ccc(C(=O)/C=C/c2ccccc2)cc1	-0.5%	2.59µM*	5.17µM*	1.4%
CN(Cc1ccccc1)S(=O)(=O)c1ccc(NC(=S)NC(=O)C2CCCCC2)cc1	-1.8%	14.6µM*	11.6µM*	0.0%
CCN(CC)S(=O)(=O)c1cccc(C(=O)N[C@H](C(=O)NC2=NCCS2)C(C)C)c1	nt	?	10.1%	0.5%
COCCn1c(CNC(=O)c2ccc(C)cc2)nc2cccnc21	-4.0%	-3.7%	-18.6%	7.7%
CCCCn1nc(C(=O)N2CCN(S(=O)(=O)c3ccccc3)CC2)c2ccccc2c1=O	-4.3%	14.6µM*	?	-8.4%
COc1ccc(CCNC(=O)c2[nH]c(C)c(C(C)=O)c2C)cc1OC	1.7%	-16.0%	-6.8%	-2.8%
CCCN1CCc2c(sc3nc(SCC)n(-c4ccccc4)c(=O)c23)C1	nt	14.6µM*	?	nt
COc1ccc2c(c1)OC[C@H]1[C@H]2N2C(=O)c3cc(C)ccc3NC(=O)[C@@]2(C)[C@H]1c1ccccc1	-22.7%	?	16.4µM*	1.2%
COc1cccc(CN(C(=O)c2oc3ccccc3c2C)C2CCS(=O)(=O)C2)c1 (centres undefined)	-0.8%	20.6µM*	?	1.2%
OCc1cnc(SCc2ccccc2F)n1Cc1ccc(F)cc1	-4.7%	?	?	4.1%
Cc1ccccc1NC(=O)Nc1nc(CN)cs1	-2.5%	23.1µM*	16.4µM*	nt
CS(=O)(=O)Nc1ccc(C(=O)CC(=O)Nc2ccc([N+](=O)[O-])cc2)cc1	nt	-17.7%	-0.7%	nt
O=C([O-])c1ccccc1-[n+]1c(-c2ccccc2)cc(-c2ccccc2)cc1-c1ccccc1	-19.5%	5.8µM*	4.61µM*	1.3%
CCOC(=O)c1c(C)oc2c1cc(O)c1ccccc12	-6.0%	-17.4%	-18.3%	3.9%
CCN(CC)S(=O)(=O)c1ccc(C)c(NC(=O)/C=C/c2cccs2)c1	-2.2%	13µM*	20.6µM*	5.6%
CC(C)C1Cc2c(sc3ncnc(NN)c23)CO1 (centres undefined)	0.5%	11.6µM*	8.2µM*	nt
Cc1onc(-c2ccccc2Cl)c1C(=O)OCC(=O)Nc1cccc(S(=O)(=O)N(C)C)c1	nt	16.4µM*	?	8.9%
COC(=O)c1cc(NC(=S)Nc2cc(Cl)cc(Cl)c2)cc(C(=O)OC)c1	?	?	18.4µM*	0.0%
O=c1c2ccccc2nc2n1-c1ccccc1CCC2	-6.2%	16.4µM*	?	4.4%
CC1CCN(S(=O)C23CC4CC(CC(C4)C2)C3)CC1 (centres undefined)	nt	?	26.1%	0.0%
CCCCC(=O)NNC(=O)N1c2ccccc2Sc2ccccc21	nt	-4.5%	0.9%	nt
CCc1cccc(NC(=O)CSc2ncc3c(n2)-c2cc(Cl)ccc2N(C)S3(=O)=O)c1	0.9%	?	?	5.3%
Cc1cc(C)cc(NC(=O)Nc2ccc(NC(=O)c3ccccc3O)cc2)c1	nt	20.6µM*	?	nt
CCCCn1c(CNC(=O)C23CC4CC(CC(C4)C2)C3)nnc1SCC(=O)Nc1ccc(F)cc1	-0.5%	?	?	3.5%
CCSc1nnc2c(n1)OC(c1sccc1C)N(C(C)=O)c1ccccc1-2 (centres undefined)	-2.1%	13µM*	?	nt
Cc1ccc(-c2nnc3sc(C4COc5ccccc5O4)nn23)cc1 (centres undefined)	0.3%	23.1µM*	?	0.0%
CCOc1ccc(-n2nc(CO)c(C(=O)NCc3ccc(Cl)cc3)n2)cc1	7.08µM*	-23.7%	-17.2%	0.0%

Compound activity deposited in PubChem by National Center for Advancing Translational Sciences (NCATS).
